Where “and” joins values, the source holds several entries; their conditions need not be identical. Equal entries are not always repeated. Records with an inconclusive call do not appear. Entries that show only a call come without a potency. Calls of active or inactive are those of the source. Unless noted, calls follow the shape of the full dose curve.
system: not listed separately; assay: qHTS assay to identify small molecule agonists of the peroxisome proliferator-activated receptor delta (PPARd) signaling pathway - cell viability counter screen (AID 743211; active = well fitted cell-killing curve with a large enough effect in the repeat runs; also: nearly all actives have a fitted effect of over 55% in size; also: potency is read from the fitted curve at half-maximal effect); details: PPARd-bla HEK293H viability, CellTiter-Glo luminescence, 17 h; series mostly up to 62.6 µM
Summary of the method: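 Viability was measured as CellTiter-Glo luminescence (30 min, room temperature) in the same wells as the beta-lactamase readout. GeneBLAzer PPARd UAS-bla HEK293H cells received compound after 5 h plating and were incubated 17 h at 37 C.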

| Compound | Potency |
| --- | --- |
| O=CCCCC=O | inactive |
| COC(C)COC(C)COC(C)CO (centres undefined) | inactive |
| COC(=O)C1=C(C)NC(C)=C(C(=O)OCCN(C)Cc2ccccc2)C1c1cccc([N+](=O)[O-])c1 (centres undefined) | 24.4 µM (active) and 26.6 µM (active) |
| CC(C)Oc1ccc2c(=O)c(-c3ccccc3)coc2c1 | inactive |
| C=C(C)C(=O)OCCOC(=O)C(=C)C | inactive |
| Clc1nc(Cl)c(Cl)c(Cl)c1Cl | inactive |
| O=C(/C=C/C=C/c1ccc2c(c1)OCO2)N1CCCCC1 | inactive |
| C[C@]12CCC(=O)C=C1CC[C@@H]1[C@@H]2C(=O)C[C@@]2(C)[C@H]1CC[C@]2(O)C(=O)CO | inactive |
| CN1C(C(=O)Nc2ccccn2)=C(O)c2ccccc2S1(=O)=O | inactive |
| Cc1ccc(C(=O)c2cc(O)c(O)c([N+](=O)[O-])c2)cc1 | inactive |
| CC(C)CC(C)(O)C#CC(C)(O)CC(C)C (centres undefined) | inactive |
| O=c1oc(=O)c2cc3c(=O)oc(=O)c3cc12 | inactive |

molecular target: Peroxisome proliferator-activated receptor delta (Homo sapiens) (UniProt Q03181); assay: qHTS assay to identify small molecule agonists of the peroxisome proliferator-activated receptor delta (PPARd) signaling pathway (AID 743212); details: HEK293H PPARd-UAS-bla, beta-lactamase FRET ratio, 17 h; series mostly up to 62.6 µM
Sequence (Q03181 whole entry, looked up): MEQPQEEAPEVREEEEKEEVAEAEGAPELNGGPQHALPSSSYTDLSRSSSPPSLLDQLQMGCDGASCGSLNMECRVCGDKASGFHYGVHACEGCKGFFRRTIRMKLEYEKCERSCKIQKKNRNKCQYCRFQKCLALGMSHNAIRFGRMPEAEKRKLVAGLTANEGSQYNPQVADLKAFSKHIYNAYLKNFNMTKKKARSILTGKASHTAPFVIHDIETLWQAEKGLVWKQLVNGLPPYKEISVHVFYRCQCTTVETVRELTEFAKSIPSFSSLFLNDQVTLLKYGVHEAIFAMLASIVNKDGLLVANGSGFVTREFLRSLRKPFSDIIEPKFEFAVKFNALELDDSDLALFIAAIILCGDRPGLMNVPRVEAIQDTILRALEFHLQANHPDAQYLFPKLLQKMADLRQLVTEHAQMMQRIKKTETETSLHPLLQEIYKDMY
Summary of the method: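 Beta-lactamase reporter read by fluorescence (LiveBLAzer B/G FRET, 2 h, room temperature). Test agents, in DMSO, incubated at 37 C with PPARd-bla HEK293H cells.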

| Compound | outcome |
| --- | --- |
| OC(CCl)CCl | inactive |
| CN(C)CCC=C1c2ccccc2CCc2ccccc21 | inactive |
| NC=O | inactive |
| CCCCOCCOCCOCCO | inactive |
| CCOCCOCCO | inactive |
| CCC(C)(O)CCCC(C)C (centres undefined) | inactive |
| Cc1ccc(C)c(O)c1C | inactive |
| Cc1[nH]c(=O)c(C#N)cc1-c1ccncc1 | inactive |
| CNCCCC12CCC(c3ccccc31)c1ccccc12 | inactive |
| Cc1cccc(C(=O)O)c1 | inactive |
| Nc1ncn([C@@H]2O[C@H](CO)[C@@H](O)[C@H]2O)c(=O)n1 | inactive |
| OC1CCCCCCCCCCC1 | inactive |
| Nc1ncnc2nc[nH]c12 | inactive |
| CC(C(=O)O)c1cccc(C(=O)c2ccccc2)c1 (centres undefined) | inactive |
| Cc1c(C(N)=O)cc([N+](=O)[O-])cc1[N+](=O)[O-] | inactive |
| CC(C)OC=O | inactive |

| Compound | outcome |
| --- | --- |
| O=[N+]([O-])c1ccc2c(c1)Cc1ccccc1-2 | inactive |
| Cc1c(OCC(F)(F)F)ccnc1CS(=O)c1nc2ccccc2[nH]1 (centres undefined) | inactive |
| CC(C)OC(=O)C(C)(C)Oc1ccc(C(=O)c2ccc(Cl)cc2)cc1 | inactive |
| c1ccc2c(c1)c1cccc3ccc4cccc2c4c31 | inactive |
| O=Cc1ccccc1O | inactive |
| C[C@]12CC[C@H]3[C@@H](CCC4=CC(=O)CC[C@@]43C)[C@@H]1CC[C@@H]2C(=O)CO | inactive |
| O=CCCCC=O | inactive |
| COC(C)COC(C)COC(C)CO (centres undefined) | inactive |
| COC(=O)C1=C(C)NC(C)=C(C(=O)OCCN(C)Cc2ccccc2)C1c1cccc([N+](=O)[O-])c1 (centres undefined) | inactive |
| CC(C)Oc1ccc2c(=O)c(-c3ccccc3)coc2c1 | inactive |
| C=C(C)C(=O)OCCOC(=O)C(=C)C | inactive |
| Clc1nc(Cl)c(Cl)c(Cl)c1Cl | inactive |
| O=C(/C=C/C=C/c1ccc2c(c1)OCO2)N1CCCCC1 | inactive |
| C[C@]12CCC(=O)C=C1CC[C@@H]1[C@@H]2C(=O)C[C@@]2(C)[C@H]1CC[C@]2(O)C(=O)CO | inactive |
| CN1C(C(=O)Nc2ccccn2)=C(O)c2ccccc2S1(=O)=O | inactive |
| O=c1oc(=O)c2cc3c(=O)oc(=O)c3cc12 | inactive |
